What is called inhibition is the relative decrease from the control value, in per cent.

Structures are written as SMILES. Activity calls are given as the source filed them.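 The calls were made as follows: active = inhibition above 20% together with a positive visual image hit; inconclusive = visual image hit but inhibition not above 20%; inactive = no visual image hit.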

For 40 compounds, inhibition and cell count results are on record in PubChem BioAssay.

The nature of this assay: inhibitors of TNFa-induced NFkB p65 translocation, primary screen, imaging, HUVEC, MLSMR starter and 10KST1 sets (AID 438).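 Also: compound added about 3h40 before a 20 min TNFalpha stimulation.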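 As to inhibition: signal is the nuclear over cytoplasmic p65 intensity ratio per well.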 Particulars: HUVEC TNFa-induced p65 nuclear translocation; cell count: measured here: nuclei count (cytotoxicity indicator), at 2.08 µM; inhibition: at 2 µM, stronger effect = higher value, 0% TNFa-plus-vehicle, 100% no-TNFa wells.
Turning to `COc1ccccc1CCNC(=O)C1CCCO1` (stereo not given), the inhibition is -8.8% (inactive) and the cell count turned out to be 665.
For the compound `CSc1ccccc1NC(=O)C1CCCO1` (stereo not given), the cell count is 842 and the inhibition is 4.5% (inactive).
In the same order, the values of `Cn1c(=O)cc(OCCCC(=O)N2CCCCC2)c2ccccc21` are 372 and 8.3% (inactive).
The matching figures for `CCCc1[nH]nc2c1C(c1cn[nH]c1-c1ccc(F)cc1)C(C#N)=C(N)O2` (stereo not given): 438 and -8.3% (inactive).
In the same order, the values of `CN1C(=S)SC(C)(NO)C1(C)C` (stereo not given) are 446 and 6.5% (inactive).
In the case of `O=C(NCc1ccc2c(c1)OCO2)C1CCC(CNc2c(N3CCCCC3)c(=O)c2=O)CC1` (stereo not given), the cell count came to 579 and the inhibition is 6.8% (inactive).
For `CC(C)(CO)NC(=O)CCCOc1ccc(Cl)cc1Cl`, the inhibition is -4.9% (inactive) and the cell count worked out at 397.
`CN(C(=O)C1CCOC1)c1nnc(-c2cccnc2)s1` (stereo not given): the inhibition is -12.4% (inactive) and the cell count is 745.
In the case of `COc1ccc(OC)c2[nH]c(=O)c(CCNC(=O)CC(C)C)cc12`, the inhibition was -12.8% (inactive) and the cell count is 325.
The matching figures for `COc1ccc(S(=O)(=O)N2CCCC2C(=O)Nc2ccc(O)cc2)cc1` (stereo not given): 7.1% (inactive) and 601.
In the same order, the values of `CCN(CC)Cc1nc2c(c(=O)[nH]1)C1(CCCCC1)Cc1ccccc1-2` are 9.9% (inactive) and 443.
In the same order, the values of `COc1ccc(NC(=O)C2CCCCN2S(=O)(=O)c2ccc(F)cc2)cc1` (stereo not given) are 3.7% (inactive) and 630.
Regarding `CCOC(=O)c1c(NC(=O)c2cccs2)sc2c1CCN(C(=O)OCC)C2`, the cell count was determined as 416 and the inhibition is -2% (inactive).
In the same order, the values of `Cc1c(NC(=O)c2ccc(COc3ccc4ccccc4c3)o2)c(=O)n(-c2ccccc2)n1C` are 417 and 2.2% (inactive).
For `CCOc1ccccc1N(C(=O)c1ccco1)C(C(=O)NC1CCCC1)c1cccnc1` (stereo not given), the cell count was found to be 634 and the inhibition is -9.3% (inactive).
In the same order, the values of `CCn1cc(C(=O)NCc2ccccc2OC)c(=O)c2cc(S(=O)(=O)N(C)C)ccc21` are 665 and -5.5% (inactive).
The matching figures for `CC1CCCN(C(=O)CN2CCN(C(=O)c3ccco3)CC2)C1` (stereo not given): 238 and 0.4% (inactive).
With `N#Cc1nc(COc2ccccc2Cl)oc1N1CCCCCC1`, the cell count worked out at 577 and the inhibition was 1.1% (inactive).
`Cc1nc2sc(C(c3cccc(F)c3)N3CCC(C)CC3)c(O)n2n1` (stereo not given): the inhibition is -5.4% (inactive) and the cell count was found to be 231.
On to `CC1CCCN(c2ccc(C(=O)NCc3cccs3)cn2)C1` (stereo not given), for which the inhibition is -14.3% (inactive) and the cell count is 632.
As to `O=C(C1CCC(CNS(=O)(=O)c2cccc3cccnc23)CC1)N1CCCC1` (stereo not given), the cell count came to 711 and the inhibition was 5.5% (inactive).
Turning to `O=C1c2ccccc2C(Nc2ccc3c(c2)OCO3)N1Cc1ccc2c(c1)OCO2` (stereo not given), the inhibition is -8.5% (inactive) and the cell count came out at 529.
The matching figures for `NC(=O)C1CCN(C(=O)c2cc3n(n2)C(C(F)(F)F)CC(c2ccco2)N3)CC1` (stereo not given): -5.4% (inactive) and 537.
Take `O=C(Cn1ncc2c1-c1ccccc1OC2)Nc1ccc(Cl)cn1`: the cell count is 462 and the inhibition was -2.9% (inactive).
As for `O=C(NC1CCCCC1)C(c1ccc(Cl)cc1)N(C(=O)c1cnccn1)c1ccc2c(c1)OCO2` (stereo not given), the cell count was 694 and the inhibition is 3.4% (inactive).
As for `COc1ccc(NC(=O)c2cnc3n(c2=O)CCS3)cc1OC`, the inhibition was -3.4% (inactive) and the cell count came out at 484.
The matching figures for `COc1ccccc1N1CCN(C(=O)CSc2nc3ncnc(N)c3[nH]2)CC1`: -8.8% (inactive) and 467.
In the same order, the values of `CC(C)(C)c1nc(CN2CCOCC2)ccc1O` are -17% (inactive) and 580.
As to `Cc1ccccc1C(=O)NC1CCN(Cc2nnnn2Cc2ccccc2)CC1`, the inhibition was -30.6% (inactive) and the cell count is 551.
With `COCCn1c(C)c(C(=O)O)sc1=S`, the inhibition is 3.8% (inactive) and the cell count came out at 279.
For `Cc1sc2nc(SCC(=O)N3CCN(CCO)CC3)n(-c3ccccc3)c(=O)c2c1C`, the cell count was determined as 397 and the inhibition is 7% (inactive).
Regarding `O=C(c1ccco1)N1CCN(c2nc(C(F)(F)F)nc3c2nnn3Cc2ccccc2)CC1`, the inhibition was -2.5% (inactive) and the cell count came out at 534.
In the case of `Cc1ccccc1CN1CCN(C(=O)c2cccc(F)c2)CC1`, the cell count was determined as 284 and the inhibition is -13% (inactive).
The matching figures for `CCOC(=O)c1c(COC(=O)c2ccco2)nc2ccccc2[n+]1[O-]`: 570 and 8.9% (inactive).
In the same order, the values of `COC(=O)CCCCC(=O)C1C(=O)CC(C)(C)C(C(=O)OC)C1=O` (stereo not given) are 431 and -0.3% (inactive).
The matching figures for `COCCn1c(CN2CCN(c3ccccc3F)CC2)nc2c1c(=O)n(C)c(=O)n2C`: 609 and -5.2% (inactive).
On to `CC(C)(C#N)Nn1cnnc1`, for which the inhibition is 5.3% (inactive) and the cell count stood at 609.
In the same order, the values of `CCC(C)(C(=O)NC1CCCC1)N(Cc1cccs1)C(=O)Cc1cccs1` (stereo not given) are -0.9% (inactive) and 698.
In the same order, the values of `COc1cccc(CN=CC2=C(O)CC(C)(C)CC2=O)c1OC` are -18.3% (inactive) and 326.
As for `Cc1[nH]c2c(C)cccc2c(=O)c1Br`, the inhibition is 6.7% (inactive) and the cell count came to 440.
